High-throughput results (PubChem)
MARV entry inh: qHTS for inhibitors of binding or entry into cells for Marburg Virus | 300,000 tested, 1.8% active | Potency, µM (doses to about 37.8 µM), most hits filed as inhibitors | Marburg virus pseudotyped entry inhibition, cell reporter; calls by dose curve; tested in HEK293 cells
Shiga toxin inh: A qHTS for Small Molecule Inhibitors of Shiga Toxin; Vero cells, Shiga toxin protein synthesis inhibition reporter; inhibition, % at 38.7 µM; AID 2315, 2010; 290,000 tested, 9.2% active; in the data active = inhibition mostly above about 28%, no sharp cut-off; inactive = mostly below about 43%
Cycloheximide cs: Cycloheximide Counterscreen for Small Molecule Inhibitors of Shiga Toxin; cell reporter, cycloheximide protein synthesis inhibition counterscreen; max response, %; 300,000 tested, 12% active; in the data active = max response mostly above about 13%, no sharp cut-off; inactive = mostly below about 14%; note: read at 38.3 µM for the half of the compounds with a filed dose
Lassa entry inh: qHTS for Inhibitors of binding or entry into cells for Lassa Virus. Potency, µM (top dose mostly 37.9 µM), actives largely listed as inhibitors. Lassa virus pseudotype entry inhibition, cell reporter. 300,000 tested, 1.2% active; calls by dose curve; tested in HEK293 cells; note: nearly all actives have a fitted effect of over 50% in size
Of the large screens only hits and unclear results are named; the others gave an inactive call. Only some compounds are listed: those with a hit (about 12% of all), similar ones and a draw of the others.

C=CCNC(=O)c1cnn(-c2ccccc2)c1-c1ccccc1	none
COc1cc(/C=N/N=C2/C(=O)Nc3ccccc32)cc(OC)c1O	none
C/C(=N/Nc1ccc(C)cc1)C1(C)N(O)C(C)(C)C(c2ccco2)=[N+]1[O-] (stereo unspecified)	Cycloheximide cs 17 (no result: MARV entry inh, Lassa entry inh)
CN(C)c1ccc(/C=c2\sc3n(c2=O)CCCN=3)cc1	MARV entry inh inconclusive, Cycloheximide cs 25, Lassa entry inh 2µM
CC1(C)CC(=O)C(N=Nc2ccc(OC(F)F)cc2)=C(O)C1	MARV entry inh inconclusive, Shiga toxin inh 78.7, Cycloheximide cs 56.9
CC(C)(C)n1cc(C(=O)c2ccc3ccccc3c2O)cn1	MARV entry inh 4µM, Shiga toxin inh 46, Lassa entry inh 13µM
Cc1ccc(Nc2nc(N)nc(CSCCO)n2)cc1	MARV entry inh inconclusive, Shiga toxin inh 59.9, Cycloheximide cs 31.1, Lassa entry inh inconclusive
Cc1nn(C)cc1CNC(=O)Nc1ccc(Cl)c(Cl)c1	Shiga toxin inh 58, Cycloheximide cs 44, Lassa entry inh inconclusive
O=C(CCNC(=O)C1CCN(S(=O)(=O)c2ccccc2)CC1)Nc1cccc(C(F)(F)F)c1	Cycloheximide cs 16 (no result: MARV entry inh, Lassa entry inh)
O=C(C1CC(c2ccccc2O)=NO1)N1CCCC1 (stereo unspecified)	MARV entry inh inconclusive, Shiga toxin inh 78, Cycloheximide cs 38
O=C(c1cc2c(s1)-c1ccccc1OC2)N1CCc2ccccc2C1	Shiga toxin inh 56, Cycloheximide cs 87
O=C(Nc1nccs1)c1ccc[nH]c1=O	Cycloheximide cs 25 (no result: MARV entry inh, Shiga toxin inh, Lassa entry inh)
COCCCC1CCN(C(=O)c2cc(COc3cc(C)ccc3C)on2)CC1	Shiga toxin inh 162, Cycloheximide cs 56 (no result: MARV entry inh, Lassa entry inh)
C=CCn1c(=O)n(C2OC(CO)C(O)C2O)c2nc(N)[nH]c(=O)c21 (stereo unspecified)	none (no result: MARV entry inh, Lassa entry inh)
O=c1c2oc3ccccc3c2n(Cc2ccccc2F)c(=O)n1Cc1ccccc1	none (no result: MARV entry inh, Shiga toxin inh, Cycloheximide cs)
COC(=O)C(CC(=O)c1ccc(Cl)cc1)c1ccc(C)cc1 (stereo unspecified)	Shiga toxin inh active
CNC(=O)c1cc2c(n(-c3ccc(C)cc3)c1=O)CC(C)(C)CC2=O	none (no result: Shiga toxin inh, Cycloheximide cs)
O/N=C/c1ccnc(SCc2ccc(Cl)cc2)n1	MARV entry inh inconclusive, Shiga toxin inh 75, Cycloheximide cs 51, Lassa entry inh inconclusive
CC(=O)Nc1ccc(S(C)(=O)=O)c(C)c1	MARV entry inh inconclusive
Cc1ccc(/C=C2/SC(=S)N(CCC(=O)N3CCOCC3)C2=O)cc1	Cycloheximide cs 16.2
CCN(CC)CC(=O)Nc1nc(-c2ccc(Cl)cc2)cs1	none
COc1ccc(CCC(=O)N/N=C(\C)c2ccc3c(c2)OCO3)cc1	Lassa entry inh 0.35µM
COc1ccc([N+](=O)[O-])c(S(=O)(=O)c2ccc(Cl)cc2)n1	MARV entry inh 4.5µM, Lassa entry inh inconclusive
COc1ccccc1NC(=O)C1=C(C)N(c2ccccc2)C(=S)NC1c1cccc(C(F)(F)F)c1 (stereo unspecified)	MARV entry inh inconclusive, Lassa entry inh inconclusive
O=C(NC(=S)NCc1nc2ccccc2[nH]1)c1ccc(F)cc1	Cycloheximide cs 28.1
O=Cc1cn(Cc2ccc([N+](=O)[O-])cc2)c2ccccc12	MARV entry inh inconclusive, Lassa entry inh 10µM
CCC(=O)Nc1nc(C)c(-c2csc(Nc3ccccn3)n2)s1	MARV entry inh inconclusive, Shiga toxin inh 103.1, Cycloheximide cs 33.2, Lassa entry inh inconclusive
Nn1c(=O)c2ccccc2n2c(SCc3ccc(C(F)(F)F)cc3)nnc12	none
Cc1ccc(C)c(S(=O)(=O)c2nnn3c2nc(NC(C)C)c2sccc23)c1	none (no result: MARV entry inh, Shiga toxin inh, Cycloheximide cs)
O=C(Cc1cccs1)N/N=C/c1ccccn1	Shiga toxin inh 39, Cycloheximide cs 27
CCN1CC(CN(C)Cc2cn(-c3cccc(C)c3)nc2-c2cccc(F)c2)CC1=O (stereo unspecified)	none (no result: MARV entry inh, Lassa entry inh)
NC(=O)c1cnn(-c2ccc3ccccc3c2)c1N	Cycloheximide cs 24
Cn1c(=O)c2c(nc(NCc3ccco3)n2C/C=C/c2ccccc2)n(C)c1=O	MARV entry inh 13µM, Lassa entry inh 10µM
CN(C)/N=C/c1c(O)ccc2ccccc12	none
O=C(NCc1ccccc1Cl)c1ccncc1	MARV entry inh inconclusive
CCC(Sc1nc2nccnc2c(=O)n1Cc1ccc(F)cc1)C(=O)NC1CCCCC1 (stereo unspecified)	none (no result: MARV entry inh, Shiga toxin inh, Cycloheximide cs)
NC(=O)c1ccsc1NC(=O)COC(=O)Cc1ccsc1	none
Cc1ccc(C)c(NC(=O)c2nc(Cl)ccc2Cl)c1	Cycloheximide cs 26 (no result: MARV entry inh, Lassa entry inh)
O=C(Nc1nc(-c2cc3ccccc3oc2=O)cs1)c1ccco1	none (no result: MARV entry inh, Lassa entry inh)
O=C(NC1CCCCCCC1)c1cccc(Cl)c1	Shiga toxin inh 64.1, Cycloheximide cs 40.5 (no result: MARV entry inh, Lassa entry inh)
O=C(N/N=C/c1ccc(-c2cccc([N+](=O)[O-])c2)o1)[C@H]1C[C@@H]1c1ccccc1	Lassa entry inh 4µM
COc1ccccc1/C=N/Nc1nccnc1Cl	Shiga toxin inh 66, Cycloheximide cs 35
CCCn1c(CCC(=O)Nc2cc(C(=O)OC)cc(C(=O)OC)c2)nc2cccnc21	none (no result: Shiga toxin inh, Cycloheximide cs)
Cc1ccc(-n2c(SCC(=O)N3CCOCC3)nnc2-c2cccnc2)cc1	Shiga toxin inh 55.9, Cycloheximide cs 23.7, Lassa entry inh inconclusive
Cc1c(Cl)cccc1NC(CC(=O)c1ccccc1)C(=O)OCC(=O)c1cccs1 (stereo unspecified)	Shiga toxin inh 81, Cycloheximide cs 23
Cc1cccc(C(=O)n2nc(-c3cccnc3)nc2NCc2ccccc2)c1	none (no result: Shiga toxin inh, Cycloheximide cs)
CCOc1ccccc1C(=O)Nc1cc2c(cc1N1CCCCC1)n(C)c(=O)n2C	Lassa entry inh inconclusive (no result: Shiga toxin inh, Cycloheximide cs)
COc1ccc(C(C#N)N2CCCCCC2)cc1OC (stereo unspecified)	MARV entry inh inconclusive
CC(C)CC(c1nnnn1Cc1ccc(F)cc1)N1CCC(C(N)=O)CC1 (stereo unspecified)	Lassa entry inh inconclusive
CN(C)C(=O)C1CCC(=O)N1Cc1cccs1 (stereo unspecified)	none
Cc1ccc(C)c(OCc2cc(C(=O)N3CCC(N4CCCC(O)C4)CC3)no2)c1 (stereo unspecified)	MARV entry inh inconclusive
COCCn1c(C)cc(C(=O)CSc2nncn2-c2ccccc2)c1C	none
CCOc1ccc(/C(O)=C2/C(=O)C(=O)N(CC3CCCO3)C2c2ccc(C)o2)cc1 (stereo unspecified)	none
Cc1cc(C)n(C(C)CC(=O)NCc2ccc(N(C)C)cc2)n1 (stereo unspecified)	none (no result: MARV entry inh, Shiga toxin inh, Cycloheximide cs)
NS(=O)(=O)c1ccc(NC(=O)CSc2ncn[nH]2)cc1	none
Cc1nc(NC(=O)c2ccc(OCC(C)C)cc2)sc1Cc1ccc2c(c1)OCO2	Shiga toxin inh 30.3, Cycloheximide cs 19.1 (no result: MARV entry inh, Lassa entry inh)
CC(C)c1ccc(NC2CCCN(C(=O)c3ccnc(Cl)c3)C2)cc1 (stereo unspecified)	Lassa entry inh inconclusive
O=C(NC1CCCCCC1)C1c2ccccc2C(=O)N1Cc1ccccc1Cl (stereo unspecified)	MARV entry inh inconclusive (no result: Shiga toxin inh, Cycloheximide cs)
CCCn1c(=NC(=O)c2cc3ccccc3o2)c(C(=O)OCC)cc2c(=O)n3ccccc3nc21	none (no result: Shiga toxin inh, Cycloheximide cs)
COc1ccc(CN2CCCCCC2)cc1OC	MARV entry inh inconclusive (no result: Shiga toxin inh, Cycloheximide cs)
Cc1nn(C)c(=O)n1-c1ccccc1	none
COC(=O)c1ccc(Cn2cc(Cl)cn2)o1	none
COc1ccccc1N(CC(=O)N/N=C(\C)c1ccc(F)cc1)S(=O)(=O)c1ccccc1	none (no result: Shiga toxin inh, Cycloheximide cs)
CCc1ccc(NC(=O)C2CCN(S(=O)(=O)c3cccs3)CC2)cc1	Lassa entry inh inconclusive
COc1ccc(CNC(=O)CN2C(=O)COc3ccc(S(=O)(=O)N4CCOCC4)cc32)cc1	none
